Common to all, as to assay: NCI-60 one-dose screen, 48 h (100 = growth as untreated, 0 = no growth, -100 = all killed)
Details in all cases: 10 µM

In assay [1] the test system is HCT-15 colon.
Assay [2] has as its system HT29 colon.
The test system of assay [3] is SNB-75 CNS.
Assay [4] deals with SNB-19 CNS.
Assay [5] relates to U251 CNS.
Assay [6] deals with PC-3 prostate.
Assay [7] deals with SK-MEL-5 melanoma.
Assay [8] relates to UACC-62 melanoma.
Assay [9] concerns LOX IMVI melanoma.
Assay [10] deals with SK-MEL-28 melanoma.
The test system of assay [11] is SK-MEL-2 melanoma.
The test system of assay [12] is EKVX NSCLC.
Assay [13] concerns UO-31 renal.
Assay [14] has as its system TK-10 renal.
Assay [15] deals with ACHN renal.
Assay [16] deals with CAKI-1 renal.
Assay [17] relates to A498 renal.
Assay [18] has as its system CCRF-CEM leukemia.
The subject of assay [19] is MOLT-4 leukemia.
For assay [20], the system named is SN12C renal.

Experimental findings from PubChem BioAssay (NCI) are described below.

This is part of a sample that, as a whole, favours compounds with a hit. Of some 83,000 tested, about 20% had one in any assay.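 The test compound was applied at a single concentration to cells in 96-well plates for 48 hours, and percent growth was recorded.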 Unmarked numbers belong to inactive results. Activity calls are given as the source filed them. How the source made its calls: active means growth percent below 10; inactive means the rest.

With `O=C(O)CCCCSCCCCC(=O)O`, the growth in assay [1] was 106%; in assay [2], 90.4%; in [3] it was 95.7%; in assay [4] it was 108%; in [5] it was 93.3%; in assay [6], 96.8%. Moreover, the growth in assay [7] was 93.9%; in assay [8], 109%; in assay [9], 109%; in assay [10], 114%; in [11] it was 93.2%; in assay [12], 106%. In addition, the growth in assay [13] was 92.7%; in assay [14], 92%; in [15], 104%; in assay [16], 100%; in assay [17], 118%; in assay [18], 95.8%. Also, in assay [19], the growth was 93.1%.
With `CCCCCCN=C(N)CCCCCCCCCCC(N)=NCCCCCC`, the growth in assay [1] was 31.8%; in [2], 14%; in assay [3] it was 23.8%; in assay [4], 18.4%; in [5], 14.8%; in [6] it was 23.8%. Moreover, the growth in assay [7] is 20%; in [8] it was 40.9%; in [9], 37.2%; in assay [10], 55.8%; in [11] it was 38.3%; in [12] it was 34.6%. Further, the growth was 78.6% in [13]; 55.6% in [14]; 48.5% in assay [15]; 55.9% in assay [16]; 37% in assay [17]; 29.5% in assay [18]. Further, in assay [19], the growth is 38.2%.
Take `CC(C)c1[nH]nc2c(NCc3ccc(-c4ccccn4)cc3)nc(SCCN)nc12`: the growth in [1] is 7.24% (active); in assay [2] it was -24.2% (active); in assay [3], -78.5% (active); in assay [4], 12.2%; in assay [5] it was 5.64% (active); in assay [6], -0.489% (active). Also, the growth was -38.6% (active) in assay [7]; -10.2% (active) in [8]; -18.5% (active) in assay [9]; -13.8% (active) in assay [10]; -82.1% (active) in assay [11]; 1.6% (active) in [12]. Further, the growth in [13] is 0.673% (active); in [14] it was -2.72% (active); in [15], 6.26% (active); in assay [16], 25.6%; in [17], -69.5% (active); in [18], -0.568% (active). Moreover, the growth in assay [19] was -0.423% (active).
`c1ccc(C2CCCCC2)c(OCCCCCN2CCNCC2)c1`: the growth in assay [1] was -34.7% (active); in assay [2], 3.84% (active); in [3], 48.3%; in assay [4], 71.1%; in [5], 26.1%; in assay [6], 43.6%. For the same molecule, the growth was 16.5% in assay [7]; -51.3% (active) in assay [8]; -35% (active) in assay [9]; -15.8% (active) in assay [10]; 82% in assay [11]; 67.4% in [12]. Moreover, the growth in [13] is 66.6%; in assay [14], 83.2%; in [15] it was 53.3%; in assay [16], 66.2%; in assay [17], 52.4%; in assay [18], 27.1%. For the same molecule, the growth in [19] was 33.5%.
For the molecule `O=C1CC[C@@H](C(=O)N[C@H]2CSSC[C@@H](C(=O)N/C=C/c3ccc(O)cc3)NC(=O)[C@H](Cc3ccccc3)NC(=O)[C@@H]3CCCN3C(=O)[C@@H]3CCCN3C2=O)N1`, the growth was 97% in assay [1]; 99.8% in assay [2]; 100% in [3]; 94.4% in [4]; 96.2% in assay [5]; 87.3% in assay [6]. Moreover, the growth in assay [7] was 97.5%; in assay [8], 99.7%; in assay [9], 94.5%; in [10] it was 101%; in [11] it was 93.5%; in assay [12] it was 95%. The growth in [13] is 101%; in [14] it was 94.8%; in [15], 100%; in [16] it was 96.5%; in [17] it was 108%; in assay [18] it was 68%. Moreover, in assay [19], the growth is 88.9%.
`COC(=O)c1cnc2c(c1)Oc1ccccc1-c1ccnn1-2`: the growth in assay [1] was 102%; in assay [2] it was 90.3%; in assay [3], 86.5%; in [4], 106%; in assay [5] it was 90.7%; in assay [6] it was 94.3%. Further, the growth in assay [7] is 94.1%; in assay [8] it was 106%; in [9], 91.3%; in assay [10] it was 116%; in assay [11], 96.3%; in [12], 92.1%. The growth is 80.8% in assay [13]; 95.3% in [14]; 101% in [15]; 86.8% in assay [16]; 90.4% in [17]; 94.9% in assay [18]. Moreover, in assay [19], the growth is 91.1%.
Take `CC(=O)/C(=C\c1ccc(Cl)cc1)c1ccccc1`: the growth in assay [1] is 10.3%; in assay [2] it was 2.71% (active); in assay [3] it was 37.4%; in [4] it was 29.7%; in assay [5] it was 13.6%; in assay [6], 21.9%. The growth in assay [7] is -35.6% (active); in assay [8], 29.2%; in assay [9], 0.385% (active); in assay [10] it was 65%; in assay [11] it was 39.3%; in assay [12] it was 32.9%. Besides, the growth in [13] is 52.2%; in [14] it was 57.1%; in assay [15], 29.6%; in assay [16], 15.6%; in assay [17] it was 15.7%; in [18] it was 11.1%. Further, the growth in assay [19] was 11.9%.
Turning to `COc1cc(Cl)cc(-c2nn(-c3cccc(NC(=O)Nc4cccc(C(F)(F)F)c4)c3)cc2-c2ccncc2)c1`, the growth in [1] is 7.83% (active); in assay [2], 5.75% (active); in assay [3], 12.5%; in assay [4], 16.1%; in assay [5] it was 4.59% (active); in assay [6], -9.92% (active). The growth in assay [7] was 5.3% (active); in assay [8], -11.5% (active); in assay [9] it was 4.64% (active); in [10], 14.1%; in assay [11], -36.7% (active); in [20], 13.9%. In addition, the growth in assay [13] is -4.59% (active); in [14], 23.4%; in [15], 5.44% (active); in [16], 16.1%; in [17] it was -6.74% (active); in assay [18] it was 3.34% (active).
